The values below come from the OligoGym collection.
Note: reference of the scale not given here.

The target of one test is WDR7. Description: pooled miR-30 sensor sort-seq; sequence = guide strand. Particulars: shRNA.
With TTGTCCGTCGTGACATCCTGTT, the sensor-assay potency score (higher = more potent) was -0.875.

For TAAGTGAATCAACAGCAGCAGG, the sensor-assay potency score (higher = more potent) is -1.52.

In turn, TTTGTCCGTCGTGACATCCTGT showed a sensor-assay potency score (higher = more potent) of -0.661.

For the sequence TTAGGTTTGTCTTTATTGCTTG, the sensor-assay potency score (higher = more potent) amounted to 0.201.

For TAACACAGTGCATAGCAGCTAA, the sensor-assay potency score (higher = more potent) is -0.462.

The sequence TTAATTTGCAGTTCTACTGAAA gave a sensor-assay potency score (higher = more potent) of -0.417.

In turn, TAGCTGACCATGTAGAACCTGC displayed a sensor-assay potency score (higher = more potent) of 0.024.

For TTAGACAAACAAGTGATTGATG, the sensor-assay potency score (higher = more potent) was -0.425.

On to TTTAGAATCTCAACTGCTGTTA, for which the sensor-assay potency score (higher = more potent) was determined as 0.0218.

Consider ATATTTGGAACACACAACCAAA, for which the sensor-assay potency score (higher = more potent) is -1.51.

In turn, TATTGCTTGAACCATCAGGGAG gave a sensor-assay potency score (higher = more potent) of -0.959.

As to TGTCTTTATTGCTTGAACCATC, the sensor-assay potency score (higher = more potent) was -1.06.

For a further test, the target named is WDR96. The description is as above. The settings on record: shRNA.
For the sequence TTTTTGAGTAGTTTCTTGCAGT, the sensor-assay potency score (higher = more potent) is -0.3.

Sequence TACACAAGCACAATCCTCCAGC had a sensor-assay potency score (higher = more potent) of -0.19.

For the sequence TTTCTCTAGAGCTTAATTCTTC, the sensor-assay potency score (higher = more potent) is -0.586.

TAGATTTCCGAACAGCTTCTGA: the sensor-assay potency score (higher = more potent) was -0.901.

TAATCTTTCAACTTCAGTCTGT: the sensor-assay potency score (higher = more potent) amounted to 0.842.

Regarding TTGCCTTTCAATTTGGTCCTTC, the sensor-assay potency score (higher = more potent) was 0.277.

Turning to TCATCTTGCACAACAAGCGTTC, the sensor-assay potency score (higher = more potent) was -0.652.

On to TTACACAAAATGATACTCGATT, for which the sensor-assay potency score (higher = more potent) was -0.176.

For the sequence TTGCTGATCATAAACGACGTGC, the sensor-assay potency score (higher = more potent) came out at 0.0797.

Sequence TACATCTTTACTTTCCATCATG registered a sensor-assay potency score (higher = more potent) of -0.972.

For the sequence TAAGTTGTCATAGTGCTCCTTG, the sensor-assay potency score (higher = more potent) was 0.702.
